From the supplement of paper PMC11732987, “Enantioselective OTUD7B fragment discovery through chemoproteomics screening and high-throughput optimisation” (Communications Chemistry, 2025)

Legend:
Assay in all cases: log2 ratio of Biotin-Ahx-Ub-VS probe labelling (fragment/DMSO); higher = less target engagement (more negative = stronger competition), active = hit call of the paper (q ≤ 0.05, log2 ratio ≤ -1)
Conditions in all cases: compound concentration: 200 uM; treatment time: 3 h
[1] = target: USP34 (UniProt Q70CQ2)
Sequence of USP34 (Q70CQ2 whole entry, the tested form may be a part): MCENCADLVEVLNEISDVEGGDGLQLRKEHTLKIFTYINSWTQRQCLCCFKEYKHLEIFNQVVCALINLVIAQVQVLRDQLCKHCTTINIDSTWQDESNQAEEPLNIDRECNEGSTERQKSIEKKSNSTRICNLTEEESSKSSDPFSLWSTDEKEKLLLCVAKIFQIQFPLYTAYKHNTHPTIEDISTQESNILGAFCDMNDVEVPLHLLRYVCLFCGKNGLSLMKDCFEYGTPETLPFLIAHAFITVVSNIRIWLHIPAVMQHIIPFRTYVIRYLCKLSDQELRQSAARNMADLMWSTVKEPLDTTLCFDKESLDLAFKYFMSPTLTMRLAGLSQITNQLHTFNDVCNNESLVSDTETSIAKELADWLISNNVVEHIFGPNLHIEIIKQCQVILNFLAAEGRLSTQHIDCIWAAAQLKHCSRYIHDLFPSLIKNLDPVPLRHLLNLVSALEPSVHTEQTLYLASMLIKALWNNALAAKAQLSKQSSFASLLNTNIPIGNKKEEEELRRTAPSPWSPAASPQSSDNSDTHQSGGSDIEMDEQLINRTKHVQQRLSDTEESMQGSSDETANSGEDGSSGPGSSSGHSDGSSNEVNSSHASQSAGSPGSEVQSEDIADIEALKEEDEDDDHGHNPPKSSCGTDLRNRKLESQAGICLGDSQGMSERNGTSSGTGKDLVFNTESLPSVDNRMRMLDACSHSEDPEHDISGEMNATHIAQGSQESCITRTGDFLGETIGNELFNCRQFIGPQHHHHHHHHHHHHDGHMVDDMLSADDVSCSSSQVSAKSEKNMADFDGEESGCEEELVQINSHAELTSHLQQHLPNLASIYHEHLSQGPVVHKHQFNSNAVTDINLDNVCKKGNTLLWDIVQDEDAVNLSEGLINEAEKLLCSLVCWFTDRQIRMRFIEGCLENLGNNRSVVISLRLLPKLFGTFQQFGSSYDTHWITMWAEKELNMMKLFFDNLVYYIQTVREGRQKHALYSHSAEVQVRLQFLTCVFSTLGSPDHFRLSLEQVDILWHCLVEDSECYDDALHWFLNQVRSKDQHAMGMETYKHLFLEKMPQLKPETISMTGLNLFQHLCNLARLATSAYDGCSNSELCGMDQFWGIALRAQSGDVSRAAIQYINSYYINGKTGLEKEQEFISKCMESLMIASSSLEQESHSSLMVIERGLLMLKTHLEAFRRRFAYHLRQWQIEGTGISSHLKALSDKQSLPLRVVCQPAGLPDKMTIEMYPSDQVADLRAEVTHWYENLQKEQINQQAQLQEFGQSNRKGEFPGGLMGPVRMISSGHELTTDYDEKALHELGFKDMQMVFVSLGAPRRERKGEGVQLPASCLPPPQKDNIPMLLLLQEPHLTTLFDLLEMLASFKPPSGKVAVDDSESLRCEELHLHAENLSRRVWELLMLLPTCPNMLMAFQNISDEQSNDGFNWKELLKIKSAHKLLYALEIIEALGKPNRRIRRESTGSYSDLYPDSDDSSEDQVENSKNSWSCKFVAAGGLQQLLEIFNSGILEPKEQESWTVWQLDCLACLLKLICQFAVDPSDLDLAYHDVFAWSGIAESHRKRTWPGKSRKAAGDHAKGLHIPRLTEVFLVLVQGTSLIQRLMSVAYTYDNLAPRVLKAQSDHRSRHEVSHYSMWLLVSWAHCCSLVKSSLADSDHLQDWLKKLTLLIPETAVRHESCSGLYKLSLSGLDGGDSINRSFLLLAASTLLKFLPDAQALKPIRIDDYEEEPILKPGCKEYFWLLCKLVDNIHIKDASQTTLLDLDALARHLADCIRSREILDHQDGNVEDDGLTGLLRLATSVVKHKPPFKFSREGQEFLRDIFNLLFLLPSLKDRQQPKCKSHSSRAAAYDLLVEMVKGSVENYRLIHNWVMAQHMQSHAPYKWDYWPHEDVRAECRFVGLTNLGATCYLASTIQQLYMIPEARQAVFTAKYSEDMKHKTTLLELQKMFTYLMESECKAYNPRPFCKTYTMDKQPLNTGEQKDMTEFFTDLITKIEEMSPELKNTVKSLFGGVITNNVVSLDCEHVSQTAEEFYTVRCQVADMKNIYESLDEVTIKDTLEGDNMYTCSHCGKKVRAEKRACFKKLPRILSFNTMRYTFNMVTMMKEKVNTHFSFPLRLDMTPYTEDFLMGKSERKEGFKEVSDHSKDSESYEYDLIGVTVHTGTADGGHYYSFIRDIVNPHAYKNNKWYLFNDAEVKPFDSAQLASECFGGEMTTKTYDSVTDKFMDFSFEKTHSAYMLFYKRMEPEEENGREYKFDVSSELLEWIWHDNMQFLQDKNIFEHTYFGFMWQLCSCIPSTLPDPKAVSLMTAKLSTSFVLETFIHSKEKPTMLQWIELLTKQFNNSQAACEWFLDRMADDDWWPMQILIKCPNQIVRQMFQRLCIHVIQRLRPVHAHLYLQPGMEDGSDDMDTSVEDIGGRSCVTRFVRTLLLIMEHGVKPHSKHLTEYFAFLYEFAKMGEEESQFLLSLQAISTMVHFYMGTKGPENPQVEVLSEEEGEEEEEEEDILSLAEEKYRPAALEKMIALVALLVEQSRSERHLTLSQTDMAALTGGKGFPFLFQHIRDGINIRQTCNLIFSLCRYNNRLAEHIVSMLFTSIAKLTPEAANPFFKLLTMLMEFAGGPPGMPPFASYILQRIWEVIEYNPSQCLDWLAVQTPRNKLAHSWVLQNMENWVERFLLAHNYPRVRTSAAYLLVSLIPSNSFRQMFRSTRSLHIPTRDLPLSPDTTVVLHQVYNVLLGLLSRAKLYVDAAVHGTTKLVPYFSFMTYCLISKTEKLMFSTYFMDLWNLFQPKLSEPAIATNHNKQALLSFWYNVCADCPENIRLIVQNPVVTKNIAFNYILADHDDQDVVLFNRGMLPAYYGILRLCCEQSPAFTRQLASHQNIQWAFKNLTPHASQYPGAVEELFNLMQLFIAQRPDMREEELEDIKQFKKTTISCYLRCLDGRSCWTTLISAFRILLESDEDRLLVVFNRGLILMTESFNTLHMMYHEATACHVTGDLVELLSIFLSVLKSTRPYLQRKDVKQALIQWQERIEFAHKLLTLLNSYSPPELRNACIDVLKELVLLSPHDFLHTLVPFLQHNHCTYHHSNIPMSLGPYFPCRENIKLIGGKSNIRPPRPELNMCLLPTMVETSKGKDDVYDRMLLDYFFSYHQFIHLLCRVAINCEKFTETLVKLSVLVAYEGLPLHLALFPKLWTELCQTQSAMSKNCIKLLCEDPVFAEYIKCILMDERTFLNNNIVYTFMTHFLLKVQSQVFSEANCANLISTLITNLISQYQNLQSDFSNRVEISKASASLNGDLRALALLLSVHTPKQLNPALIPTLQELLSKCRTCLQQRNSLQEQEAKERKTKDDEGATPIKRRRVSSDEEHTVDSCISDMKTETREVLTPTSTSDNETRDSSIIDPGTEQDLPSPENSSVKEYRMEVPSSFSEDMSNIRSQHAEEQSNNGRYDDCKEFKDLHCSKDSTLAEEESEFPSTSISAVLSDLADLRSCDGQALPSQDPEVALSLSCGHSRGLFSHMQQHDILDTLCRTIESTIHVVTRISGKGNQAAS
How it was run: (§1)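 Each value is an average log2 ratio of fragment to vehicle, tested by unpaired t-test. The underlying Spectronaut label-free quantities were global-median-normalised, and only proteins with ≥2 unique peptides were included. Triplicate HEK293T lysate samples (495 µg) were exposed to fragment at 200 µM or vehicle for 3 h, then to Biotin-Ahx-Ub-VS at 0.5 µM final for 1 h, before NeutrAvidin enrichment of labelled DUBs, LysC and trypsin digestion, and diaPASEF LC-MS/MS.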

[2] = target: T1, USP36 (UniProt Q9P275)
T1 sequence (whole entry): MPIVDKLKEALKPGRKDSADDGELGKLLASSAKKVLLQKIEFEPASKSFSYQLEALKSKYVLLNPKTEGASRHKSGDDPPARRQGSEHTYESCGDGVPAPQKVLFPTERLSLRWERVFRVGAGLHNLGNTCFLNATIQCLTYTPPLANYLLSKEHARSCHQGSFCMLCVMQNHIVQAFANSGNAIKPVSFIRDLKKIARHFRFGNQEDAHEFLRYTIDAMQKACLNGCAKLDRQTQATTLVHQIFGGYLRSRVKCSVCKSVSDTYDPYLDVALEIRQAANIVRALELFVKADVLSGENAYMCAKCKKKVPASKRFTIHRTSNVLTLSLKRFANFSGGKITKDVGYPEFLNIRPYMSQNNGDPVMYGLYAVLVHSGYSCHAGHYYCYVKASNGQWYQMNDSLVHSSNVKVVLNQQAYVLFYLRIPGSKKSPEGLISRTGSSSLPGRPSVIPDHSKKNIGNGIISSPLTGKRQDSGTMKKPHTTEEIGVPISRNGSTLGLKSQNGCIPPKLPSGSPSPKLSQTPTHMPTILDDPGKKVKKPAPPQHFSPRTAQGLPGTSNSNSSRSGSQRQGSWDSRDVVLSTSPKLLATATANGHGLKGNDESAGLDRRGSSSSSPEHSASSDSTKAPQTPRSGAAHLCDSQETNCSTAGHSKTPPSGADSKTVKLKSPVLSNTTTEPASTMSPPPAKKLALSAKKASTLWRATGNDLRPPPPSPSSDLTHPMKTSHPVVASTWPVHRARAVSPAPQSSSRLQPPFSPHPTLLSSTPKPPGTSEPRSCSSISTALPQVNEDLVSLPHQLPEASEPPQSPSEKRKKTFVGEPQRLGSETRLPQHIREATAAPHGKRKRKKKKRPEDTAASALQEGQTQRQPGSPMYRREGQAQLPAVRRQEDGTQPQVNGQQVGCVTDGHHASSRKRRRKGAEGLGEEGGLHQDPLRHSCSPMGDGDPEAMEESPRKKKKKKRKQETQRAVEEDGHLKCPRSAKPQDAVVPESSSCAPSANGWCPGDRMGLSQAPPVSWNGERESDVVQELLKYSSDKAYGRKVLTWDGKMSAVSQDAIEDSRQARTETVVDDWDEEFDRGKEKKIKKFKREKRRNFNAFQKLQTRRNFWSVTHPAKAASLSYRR
How it was run: as §1

[3] = target: T2, USP38 (UniProt Q8NB14)
T2 sequence (whole entry): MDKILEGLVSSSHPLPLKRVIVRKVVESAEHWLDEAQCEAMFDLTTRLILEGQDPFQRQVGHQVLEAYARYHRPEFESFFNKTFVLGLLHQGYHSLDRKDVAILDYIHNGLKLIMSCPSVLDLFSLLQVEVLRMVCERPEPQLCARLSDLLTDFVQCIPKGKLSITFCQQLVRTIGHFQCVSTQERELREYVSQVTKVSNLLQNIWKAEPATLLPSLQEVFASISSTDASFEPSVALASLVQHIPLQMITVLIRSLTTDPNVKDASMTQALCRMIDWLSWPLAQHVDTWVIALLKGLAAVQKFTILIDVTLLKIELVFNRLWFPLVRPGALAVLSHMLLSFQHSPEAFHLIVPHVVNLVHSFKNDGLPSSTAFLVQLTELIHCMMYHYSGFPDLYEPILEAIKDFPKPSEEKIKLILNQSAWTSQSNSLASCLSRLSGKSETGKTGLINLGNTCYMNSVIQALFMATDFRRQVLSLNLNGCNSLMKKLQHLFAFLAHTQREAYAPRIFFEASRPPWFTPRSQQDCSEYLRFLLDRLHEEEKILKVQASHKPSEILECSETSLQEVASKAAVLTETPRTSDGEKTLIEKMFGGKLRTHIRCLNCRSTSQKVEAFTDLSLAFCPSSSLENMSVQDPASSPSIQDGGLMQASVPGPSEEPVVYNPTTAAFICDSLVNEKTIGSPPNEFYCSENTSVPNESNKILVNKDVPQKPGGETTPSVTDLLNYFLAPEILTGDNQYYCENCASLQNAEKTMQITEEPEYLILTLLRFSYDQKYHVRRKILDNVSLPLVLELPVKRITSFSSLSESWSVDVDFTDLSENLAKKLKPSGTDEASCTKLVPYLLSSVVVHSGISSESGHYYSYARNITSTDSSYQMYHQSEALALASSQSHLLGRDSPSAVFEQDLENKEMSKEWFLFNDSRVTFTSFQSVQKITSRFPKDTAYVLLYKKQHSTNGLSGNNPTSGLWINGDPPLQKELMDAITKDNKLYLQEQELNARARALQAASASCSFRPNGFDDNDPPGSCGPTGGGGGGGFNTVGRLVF
How it was run: as §1

[4] = target: T3, USP39 (UniProt Q53GS9)
T3 sequence (whole entry): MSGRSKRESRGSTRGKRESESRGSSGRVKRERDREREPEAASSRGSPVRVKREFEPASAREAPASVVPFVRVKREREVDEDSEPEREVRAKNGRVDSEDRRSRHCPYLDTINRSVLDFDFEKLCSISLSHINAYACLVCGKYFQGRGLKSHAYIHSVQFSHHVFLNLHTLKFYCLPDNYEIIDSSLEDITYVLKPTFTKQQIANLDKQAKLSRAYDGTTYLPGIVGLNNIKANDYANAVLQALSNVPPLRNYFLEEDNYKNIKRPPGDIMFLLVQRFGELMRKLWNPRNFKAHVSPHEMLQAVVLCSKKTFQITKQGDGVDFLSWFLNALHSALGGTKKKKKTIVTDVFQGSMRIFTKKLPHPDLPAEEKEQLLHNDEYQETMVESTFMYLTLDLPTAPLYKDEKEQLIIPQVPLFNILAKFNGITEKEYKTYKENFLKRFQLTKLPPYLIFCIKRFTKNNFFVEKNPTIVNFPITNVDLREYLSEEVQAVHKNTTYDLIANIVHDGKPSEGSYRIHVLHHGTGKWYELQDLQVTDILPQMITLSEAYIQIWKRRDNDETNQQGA
How it was run: as §1

[5] = target: T4, USP4 (UniProt Q13107)
T4 sequence (whole entry): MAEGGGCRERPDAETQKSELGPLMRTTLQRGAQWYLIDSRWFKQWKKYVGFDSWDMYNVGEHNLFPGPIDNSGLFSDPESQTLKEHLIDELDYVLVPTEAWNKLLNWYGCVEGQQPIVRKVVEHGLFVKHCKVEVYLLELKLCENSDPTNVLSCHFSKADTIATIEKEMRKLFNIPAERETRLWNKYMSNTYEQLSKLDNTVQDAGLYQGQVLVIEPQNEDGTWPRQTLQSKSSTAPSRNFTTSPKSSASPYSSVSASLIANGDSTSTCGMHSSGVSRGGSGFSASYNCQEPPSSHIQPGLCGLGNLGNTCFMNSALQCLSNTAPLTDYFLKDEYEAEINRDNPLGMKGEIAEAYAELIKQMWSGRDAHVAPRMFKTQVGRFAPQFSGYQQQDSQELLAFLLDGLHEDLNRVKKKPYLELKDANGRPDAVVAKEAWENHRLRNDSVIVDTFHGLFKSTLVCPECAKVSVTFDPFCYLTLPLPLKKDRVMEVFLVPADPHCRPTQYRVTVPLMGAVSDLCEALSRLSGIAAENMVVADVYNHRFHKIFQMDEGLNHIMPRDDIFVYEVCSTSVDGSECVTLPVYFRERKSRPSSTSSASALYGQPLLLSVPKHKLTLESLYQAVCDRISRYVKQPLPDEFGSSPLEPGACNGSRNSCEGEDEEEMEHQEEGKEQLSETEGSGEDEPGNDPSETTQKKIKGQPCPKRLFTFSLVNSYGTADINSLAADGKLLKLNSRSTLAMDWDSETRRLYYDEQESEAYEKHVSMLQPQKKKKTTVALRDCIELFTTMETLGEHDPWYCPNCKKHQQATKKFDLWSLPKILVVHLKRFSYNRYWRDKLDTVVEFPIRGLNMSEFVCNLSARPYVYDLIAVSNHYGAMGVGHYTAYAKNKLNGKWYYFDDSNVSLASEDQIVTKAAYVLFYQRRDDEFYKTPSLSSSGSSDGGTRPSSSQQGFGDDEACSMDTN
How it was run: as §1

Measured: log2 ratio of Biotin-Ahx-Ub-VS probe labelling

O=C(CCl)NCCc1cccc2ccccc12
inactive: [1] -0.192 | [2] -0.0173 | [3] 0.0792 | [4] -0.0508 | [5] 0.143
